Measured values from article PMC7862700, “An all-to-all approach to the identification of sequence-specific readers for epigenetic DNA modifications on cytosine”.

Assays:
Assay in all cases: DAPPL (digital affinity profiling via proximity ligation, sequencing); 10 mM Tris-HCl pH 7.5, 50 mM NaCl, 1 mM DTT, 4% glycerol, room temperature, 30 min; GST-TFs on glutathione beads, 16-mer random dsDNA library, 0.1% formaldehyde crosslink after washing; high values mean tight binding
Details in all cases: protein: recombinant; tags: N-terminal GST; dsDNA, one strand shown
[1] = molecular target: T1, FLI1 (Homo sapiens, UniProt Q01543 1-452)
T1 sequence: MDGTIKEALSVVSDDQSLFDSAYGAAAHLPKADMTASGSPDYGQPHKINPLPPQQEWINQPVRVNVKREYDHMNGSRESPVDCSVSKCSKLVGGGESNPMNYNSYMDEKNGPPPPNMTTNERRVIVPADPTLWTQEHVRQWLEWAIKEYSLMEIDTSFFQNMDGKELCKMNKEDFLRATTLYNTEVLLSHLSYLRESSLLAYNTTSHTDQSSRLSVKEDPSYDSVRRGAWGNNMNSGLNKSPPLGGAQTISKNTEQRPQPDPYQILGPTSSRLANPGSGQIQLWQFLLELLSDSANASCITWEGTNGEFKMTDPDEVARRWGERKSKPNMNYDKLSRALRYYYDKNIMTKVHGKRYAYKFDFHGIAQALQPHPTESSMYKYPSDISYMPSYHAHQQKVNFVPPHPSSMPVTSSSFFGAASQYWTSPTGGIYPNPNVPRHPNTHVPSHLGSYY
How it was run: (§1)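 Sequencing on an Illumina NextSeq500 followed washing, crosslinking with 0.1% formaldehyde, proximity ligation (BsaI/T4 ligase, 1 h, 37 °C) and PCR amplification of pools that had been incubated for 30 min at room temperature with 200 nmole of a random double-stranded 16-mer DNA library in Tris/NaCl/DTT/glycerol buffer. Each pool held DNA-barcoded human transcription factors, expressed in yeast as GST fusions and captured on glutathione beads, plus a tag-only sample. Binding signal is a hexamer's read frequency for a factor divided by its frequency in the tag-only sample.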

[2] = molecular target: T2, ELK1 (Homo sapiens, UniProt P19419 1-428)
T2 sequence: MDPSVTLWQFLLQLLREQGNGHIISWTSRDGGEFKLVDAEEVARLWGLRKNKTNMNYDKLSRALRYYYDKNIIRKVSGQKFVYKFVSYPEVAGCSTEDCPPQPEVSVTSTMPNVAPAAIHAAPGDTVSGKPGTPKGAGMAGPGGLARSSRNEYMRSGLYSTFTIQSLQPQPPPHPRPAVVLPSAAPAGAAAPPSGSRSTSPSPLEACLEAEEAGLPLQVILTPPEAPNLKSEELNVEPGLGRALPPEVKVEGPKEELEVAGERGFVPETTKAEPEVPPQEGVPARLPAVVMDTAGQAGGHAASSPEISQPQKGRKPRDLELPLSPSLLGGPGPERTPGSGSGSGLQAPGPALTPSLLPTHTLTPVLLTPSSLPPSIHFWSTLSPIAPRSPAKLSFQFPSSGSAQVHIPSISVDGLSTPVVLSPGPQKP
How it was run: as §1

[3] = molecular target: T3, GABPA (Homo sapiens, UniProt Q06546 1-454)
T3 sequence: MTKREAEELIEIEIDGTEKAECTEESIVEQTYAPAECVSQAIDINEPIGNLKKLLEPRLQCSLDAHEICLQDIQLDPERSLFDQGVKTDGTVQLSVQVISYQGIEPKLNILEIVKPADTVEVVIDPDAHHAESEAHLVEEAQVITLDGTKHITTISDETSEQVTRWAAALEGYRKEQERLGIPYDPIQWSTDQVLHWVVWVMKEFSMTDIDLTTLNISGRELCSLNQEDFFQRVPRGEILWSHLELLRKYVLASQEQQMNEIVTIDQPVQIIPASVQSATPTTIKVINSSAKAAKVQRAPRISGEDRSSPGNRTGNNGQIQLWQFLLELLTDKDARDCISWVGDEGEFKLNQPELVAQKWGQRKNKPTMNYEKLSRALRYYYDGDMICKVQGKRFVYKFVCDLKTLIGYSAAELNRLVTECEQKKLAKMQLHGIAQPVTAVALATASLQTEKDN
How it was run: as §1

[4] = molecular target: T4, ERG (Homo sapiens, UniProt P11308 1-479)
T4 sequence: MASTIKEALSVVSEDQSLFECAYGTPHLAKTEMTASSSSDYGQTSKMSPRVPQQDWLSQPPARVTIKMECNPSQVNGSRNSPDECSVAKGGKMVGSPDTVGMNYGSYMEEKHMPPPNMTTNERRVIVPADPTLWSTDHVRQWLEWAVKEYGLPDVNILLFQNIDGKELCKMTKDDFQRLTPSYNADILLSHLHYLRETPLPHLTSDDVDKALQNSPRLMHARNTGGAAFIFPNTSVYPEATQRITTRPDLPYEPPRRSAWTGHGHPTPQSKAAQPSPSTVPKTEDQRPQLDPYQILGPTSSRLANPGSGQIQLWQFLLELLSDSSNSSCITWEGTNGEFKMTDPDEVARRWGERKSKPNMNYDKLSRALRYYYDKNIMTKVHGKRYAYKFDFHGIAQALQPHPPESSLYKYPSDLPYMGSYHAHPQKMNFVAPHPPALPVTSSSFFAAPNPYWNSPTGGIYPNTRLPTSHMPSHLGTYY
How it was run: as §1

[5] = molecular target: ELF1 (Homo sapiens, UniProt P32519 1-619)
ELF1, sequence (P32519 whole entry): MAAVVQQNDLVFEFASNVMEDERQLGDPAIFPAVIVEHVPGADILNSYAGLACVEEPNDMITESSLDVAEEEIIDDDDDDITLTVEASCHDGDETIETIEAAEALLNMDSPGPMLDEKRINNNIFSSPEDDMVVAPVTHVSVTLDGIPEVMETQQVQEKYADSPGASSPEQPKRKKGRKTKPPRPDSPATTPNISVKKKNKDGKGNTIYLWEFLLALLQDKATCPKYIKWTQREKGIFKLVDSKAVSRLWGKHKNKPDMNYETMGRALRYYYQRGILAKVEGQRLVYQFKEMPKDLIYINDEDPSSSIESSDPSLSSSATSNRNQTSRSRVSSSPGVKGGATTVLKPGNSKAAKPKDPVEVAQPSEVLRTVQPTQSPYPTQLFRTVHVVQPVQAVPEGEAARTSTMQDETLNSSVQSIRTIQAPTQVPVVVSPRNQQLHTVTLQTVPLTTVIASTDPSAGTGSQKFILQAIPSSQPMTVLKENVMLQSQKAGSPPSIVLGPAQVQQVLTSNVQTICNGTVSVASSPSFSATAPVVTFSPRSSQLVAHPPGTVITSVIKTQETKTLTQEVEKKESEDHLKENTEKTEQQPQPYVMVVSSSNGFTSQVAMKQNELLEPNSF
How it was run: as §1

[6] = molecular target: T5, EHF (Homo sapiens, UniProt Q9NZC4 1-300)
T5 sequence: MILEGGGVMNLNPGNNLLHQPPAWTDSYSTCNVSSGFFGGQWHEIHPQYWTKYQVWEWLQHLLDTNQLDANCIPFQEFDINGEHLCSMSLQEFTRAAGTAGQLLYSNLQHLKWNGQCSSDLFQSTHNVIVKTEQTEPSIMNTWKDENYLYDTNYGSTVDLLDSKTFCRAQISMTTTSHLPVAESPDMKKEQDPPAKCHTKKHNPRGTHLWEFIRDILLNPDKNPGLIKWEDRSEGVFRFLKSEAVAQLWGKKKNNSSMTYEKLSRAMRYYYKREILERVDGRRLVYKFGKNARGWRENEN
How it was run: as §1

[7] = molecular target: SPI1 (Homo sapiens, UniProt P17947 1-270)
How it was run: as §1

[8] = molecular target: SPIB (Homo sapiens, UniProt Q01892 1-262)
SPIB, sequence (Q01892 whole entry): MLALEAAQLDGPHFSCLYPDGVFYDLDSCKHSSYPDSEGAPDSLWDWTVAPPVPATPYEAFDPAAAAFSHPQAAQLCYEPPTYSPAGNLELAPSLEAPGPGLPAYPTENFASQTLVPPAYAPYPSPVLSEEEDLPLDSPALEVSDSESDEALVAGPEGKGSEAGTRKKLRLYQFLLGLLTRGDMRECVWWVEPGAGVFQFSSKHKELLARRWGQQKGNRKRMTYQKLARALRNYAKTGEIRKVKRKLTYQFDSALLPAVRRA
How it was run: as §1

[9] = molecular target: T6, ELK3 (Homo sapiens, UniProt P41970 1-407)
T6 sequence: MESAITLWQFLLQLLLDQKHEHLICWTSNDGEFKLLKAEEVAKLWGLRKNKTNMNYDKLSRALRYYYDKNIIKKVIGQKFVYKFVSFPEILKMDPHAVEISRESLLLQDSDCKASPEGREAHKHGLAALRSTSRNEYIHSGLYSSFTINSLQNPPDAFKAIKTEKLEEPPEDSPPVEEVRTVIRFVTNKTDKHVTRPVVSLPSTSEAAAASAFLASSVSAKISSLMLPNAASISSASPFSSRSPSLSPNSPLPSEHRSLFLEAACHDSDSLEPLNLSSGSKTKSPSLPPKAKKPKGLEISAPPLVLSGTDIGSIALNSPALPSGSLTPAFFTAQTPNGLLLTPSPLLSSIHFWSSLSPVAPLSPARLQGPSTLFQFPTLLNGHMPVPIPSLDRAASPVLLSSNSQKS
How it was run: as §1

[10] = molecular target: T7, FEV (Homo sapiens, UniProt Q99581 1-238)
T7 sequence: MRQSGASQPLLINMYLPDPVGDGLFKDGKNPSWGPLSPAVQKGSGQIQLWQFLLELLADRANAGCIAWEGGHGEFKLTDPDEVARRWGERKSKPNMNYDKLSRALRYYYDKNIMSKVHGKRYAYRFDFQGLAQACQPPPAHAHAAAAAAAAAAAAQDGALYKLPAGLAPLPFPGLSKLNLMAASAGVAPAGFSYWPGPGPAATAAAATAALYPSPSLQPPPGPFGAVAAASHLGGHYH
How it was run: as §1

[11] = molecular target: ETV5 (Homo sapiens, UniProt P41161 1-510)
ETV5, sequence (P41161 whole entry): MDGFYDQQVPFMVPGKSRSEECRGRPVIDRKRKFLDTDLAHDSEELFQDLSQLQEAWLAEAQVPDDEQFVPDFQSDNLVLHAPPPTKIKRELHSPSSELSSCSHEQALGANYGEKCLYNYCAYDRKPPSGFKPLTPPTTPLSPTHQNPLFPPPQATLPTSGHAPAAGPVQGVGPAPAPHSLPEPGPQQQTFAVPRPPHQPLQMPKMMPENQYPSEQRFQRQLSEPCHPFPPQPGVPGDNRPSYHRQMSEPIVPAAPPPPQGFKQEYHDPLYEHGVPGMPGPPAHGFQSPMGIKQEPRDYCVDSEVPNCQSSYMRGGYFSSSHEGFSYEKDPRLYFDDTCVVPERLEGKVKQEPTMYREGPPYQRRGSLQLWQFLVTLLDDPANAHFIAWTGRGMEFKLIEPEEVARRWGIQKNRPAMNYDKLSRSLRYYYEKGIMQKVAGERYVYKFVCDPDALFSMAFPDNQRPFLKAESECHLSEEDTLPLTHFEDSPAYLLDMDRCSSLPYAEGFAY
How it was run: as §1

[12] = molecular target: T8, SPIC (Homo sapiens, UniProt Q8N5J4 1-248)
T8 sequence: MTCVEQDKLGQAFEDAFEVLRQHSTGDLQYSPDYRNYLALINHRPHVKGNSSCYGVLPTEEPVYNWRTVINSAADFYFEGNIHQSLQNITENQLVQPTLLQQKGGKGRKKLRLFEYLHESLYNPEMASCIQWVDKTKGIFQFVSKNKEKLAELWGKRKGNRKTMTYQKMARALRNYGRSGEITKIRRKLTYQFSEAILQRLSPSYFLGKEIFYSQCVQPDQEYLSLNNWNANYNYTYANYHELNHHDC
How it was run: as §1

[13] = molecular target: ELF4 (Homo sapiens, UniProt Q99607 1-663)
ELF4, sequence (Q99607 whole entry): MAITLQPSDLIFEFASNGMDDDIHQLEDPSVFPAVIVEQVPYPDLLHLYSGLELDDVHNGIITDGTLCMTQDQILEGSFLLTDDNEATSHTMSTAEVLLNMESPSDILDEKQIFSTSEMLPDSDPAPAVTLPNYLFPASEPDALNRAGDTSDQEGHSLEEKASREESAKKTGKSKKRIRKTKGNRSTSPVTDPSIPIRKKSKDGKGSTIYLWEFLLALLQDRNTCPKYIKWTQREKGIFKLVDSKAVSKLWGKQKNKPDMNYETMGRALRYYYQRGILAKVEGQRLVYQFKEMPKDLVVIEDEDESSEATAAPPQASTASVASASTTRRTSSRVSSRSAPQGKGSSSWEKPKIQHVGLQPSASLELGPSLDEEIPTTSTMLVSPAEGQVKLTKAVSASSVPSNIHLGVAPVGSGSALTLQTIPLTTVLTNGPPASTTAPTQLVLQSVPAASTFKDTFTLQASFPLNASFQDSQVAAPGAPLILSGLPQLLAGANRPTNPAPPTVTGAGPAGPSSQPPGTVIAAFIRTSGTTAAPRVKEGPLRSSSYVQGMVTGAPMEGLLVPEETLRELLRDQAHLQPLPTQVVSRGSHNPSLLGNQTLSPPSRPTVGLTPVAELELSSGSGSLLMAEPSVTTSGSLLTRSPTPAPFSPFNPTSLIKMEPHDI
How it was run: as §1

[14] = molecular target: T9, ELK4 (Homo sapiens, UniProt P28324-2 1-405)
T9 sequence: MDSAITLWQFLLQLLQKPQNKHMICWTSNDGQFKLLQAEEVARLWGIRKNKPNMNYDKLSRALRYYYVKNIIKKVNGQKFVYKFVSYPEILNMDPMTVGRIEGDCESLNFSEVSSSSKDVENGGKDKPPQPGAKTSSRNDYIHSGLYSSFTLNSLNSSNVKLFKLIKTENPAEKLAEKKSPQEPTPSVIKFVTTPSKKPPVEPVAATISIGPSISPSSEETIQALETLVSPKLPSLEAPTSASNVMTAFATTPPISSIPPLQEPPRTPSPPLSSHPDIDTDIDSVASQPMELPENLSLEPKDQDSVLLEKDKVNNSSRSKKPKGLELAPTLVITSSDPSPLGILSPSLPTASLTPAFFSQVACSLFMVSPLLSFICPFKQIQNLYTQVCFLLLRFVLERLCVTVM
How it was run: as §1

[15] = molecular target: T10, ETV2 (Homo sapiens, UniProt O00321 1-342)
T10 sequence: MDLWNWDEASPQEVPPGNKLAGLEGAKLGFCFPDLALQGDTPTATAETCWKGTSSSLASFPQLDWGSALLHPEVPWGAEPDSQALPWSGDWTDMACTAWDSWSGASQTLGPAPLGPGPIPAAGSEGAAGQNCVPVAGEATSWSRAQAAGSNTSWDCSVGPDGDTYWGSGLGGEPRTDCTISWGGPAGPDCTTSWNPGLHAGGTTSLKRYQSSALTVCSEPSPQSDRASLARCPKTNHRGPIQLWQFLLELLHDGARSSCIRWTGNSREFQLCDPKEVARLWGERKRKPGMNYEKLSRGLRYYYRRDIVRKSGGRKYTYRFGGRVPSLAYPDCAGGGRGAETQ
How it was run: as §1

[16] = molecular target: T11, ELF3 (Homo sapiens, UniProt P78545 1-371)
T11 sequence: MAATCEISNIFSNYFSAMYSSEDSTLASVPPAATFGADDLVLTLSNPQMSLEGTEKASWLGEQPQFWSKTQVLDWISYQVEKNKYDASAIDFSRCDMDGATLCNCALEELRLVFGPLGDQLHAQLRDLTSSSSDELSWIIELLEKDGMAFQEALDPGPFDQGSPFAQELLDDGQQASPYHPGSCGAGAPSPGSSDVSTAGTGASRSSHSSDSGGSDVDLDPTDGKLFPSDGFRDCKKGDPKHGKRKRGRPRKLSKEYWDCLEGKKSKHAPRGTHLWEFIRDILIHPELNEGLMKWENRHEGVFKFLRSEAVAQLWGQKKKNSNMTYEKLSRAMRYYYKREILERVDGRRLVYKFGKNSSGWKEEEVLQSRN
How it was run: as §1

[17] = molecular target: ETV1 (Homo sapiens, UniProt P50549 1-477)
ETV1, sequence (P50549 whole entry): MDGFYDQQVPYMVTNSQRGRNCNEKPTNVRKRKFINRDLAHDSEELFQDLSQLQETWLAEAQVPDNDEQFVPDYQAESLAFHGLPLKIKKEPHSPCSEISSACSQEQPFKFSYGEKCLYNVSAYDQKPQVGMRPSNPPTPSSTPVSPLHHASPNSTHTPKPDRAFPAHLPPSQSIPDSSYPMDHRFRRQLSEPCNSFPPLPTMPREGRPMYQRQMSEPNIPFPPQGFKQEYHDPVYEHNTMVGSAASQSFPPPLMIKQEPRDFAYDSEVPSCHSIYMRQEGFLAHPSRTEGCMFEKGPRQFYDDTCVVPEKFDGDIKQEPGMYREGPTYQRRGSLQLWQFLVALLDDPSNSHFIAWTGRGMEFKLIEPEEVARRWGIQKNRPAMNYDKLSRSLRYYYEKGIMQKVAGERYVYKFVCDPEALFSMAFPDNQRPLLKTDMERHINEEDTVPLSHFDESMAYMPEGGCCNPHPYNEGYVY
How it was run: as §1

| Sequence | binding signal [1] | binding signal [2] | binding signal [3] | binding signal [4] | binding signal [5] | binding signal [6] | binding signal [7] | binding signal [8] | binding signal [9] | binding signal [10] | binding signal [11] | binding signal [12] | binding signal [13] | binding signal [14] | binding signal [15] | binding signal [16] | binding signal [17] |
| --- | --- | --- | --- | --- | --- | --- | --- | --- | --- | --- | --- | --- | --- | --- | --- | --- | --- |
| CGTCAA | 1.2 fold enrichment (6-mer frequency, TF over GST control) | 1.15 fold enrichment (6-mer frequency, TF over GST control) | 1.19 fold enrichment (6-mer frequency, TF over GST control) | 1.11 fold enrichment (6-mer frequency, TF over GST control) | 1.11 fold enrichment (6-mer frequency, TF over GST control) | 1.12 fold enrichment (6-mer frequency, TF over GST control) | 1.01 fold enrichment (6-mer frequency, TF over GST control) | 1.27 fold enrichment (6-mer frequency, TF over GST control) | 1.06 fold enrichment (6-mer frequency, TF over GST control) | 1.08 fold enrichment (6-mer frequency, TF over GST control) | 1.08 fold enrichment (6-mer frequency, TF over GST control) | 1.19 fold enrichment (6-mer frequency, TF over GST control) | 1.15 fold enrichment (6-mer frequency, TF over GST control) | 1.12 fold enrichment (6-mer frequency, TF over GST control) | 1.2 fold enrichment (6-mer frequency, TF over GST control) | 1.2 fold enrichment (6-mer frequency, TF over GST control) | 1.12 fold enrichment (6-mer frequency, TF over GST control) |
| ATGCGG | 1.3 fold enrichment (6-mer frequency, TF over GST control) | 1.22 fold enrichment (6-mer frequency, TF over GST control) | 1.2 fold enrichment (6-mer frequency, TF over GST control) | 1.22 fold enrichment (6-mer frequency, TF over GST control) | 1.2 fold enrichment (6-mer frequency, TF over GST control) | 1.31 fold enrichment (6-mer frequency, TF over GST control) | 1.56 fold enrichment (6-mer frequency, TF over GST control) | 1.32 fold enrichment (6-mer frequency, TF over GST control) | 1.23 fold enrichment (6-mer frequency, TF over GST control) | 1.13 fold enrichment (6-mer frequency, TF over GST control) | 1.29 fold enrichment (6-mer frequency, TF over GST control) | 1.49 fold enrichment (6-mer frequency, TF over GST control) | 1.23 fold enrichment (6-mer frequency, TF over GST control) | 1.15 fold enrichment (6-mer frequency, TF over GST control) | 1.27 fold enrichment (6-mer frequency, TF over GST control) | 1.63 fold enrichment (6-mer frequency, TF over GST control) | 1.24 fold enrichment (6-mer frequency, TF over GST control) |
